In PubChem BioAssay (NCATS):
Records with an inconclusive call do not appear. Calls of active or inactive are those of the source. Calls follow the shape of the dose curve; as a rule, active = well fitted inhibition curve with a large enough effect; inconclusive = small, poorly fitted or top-dose-only effect; inactive = flat fitted curve, though single readings scatter.

Biological target: Lysine-specific demethylase 5B (Homo sapiens) (UniProt Q9UGL1)
Experiment: Optimization screen for KDM5B Histone Demethylases FDH coupled qHTS against the LOPAC library (AID 1347166); also: 0% is about no effect
Conditions: KDM5B demethylation, FDH-coupled NADH fluorescence (FDH is formaldehyde dehydrogenase); series mostly up to 57.5 µM; activity, negative = inhibition: at the top concentration
How it was run: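 KDM5BDeltaAP (200nM final) in 50mM HEPES pH 7.5, 0.01% Tween-20 was preincubated with compound for 10 min at room temperature. A substrate mix of 12.5uM H3K4Me3, 25uM a-ketoglutarate, ascorbate, Fe2+, NAD+ and formaldehyde dehydrogenase was then added. NADH fluorescence (340/450 nm) was read initially and after 30 min.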

Sequence of Lysine-specific demethylase 5B (Homo sapiens) (Q9UGL1 whole entry, looked up): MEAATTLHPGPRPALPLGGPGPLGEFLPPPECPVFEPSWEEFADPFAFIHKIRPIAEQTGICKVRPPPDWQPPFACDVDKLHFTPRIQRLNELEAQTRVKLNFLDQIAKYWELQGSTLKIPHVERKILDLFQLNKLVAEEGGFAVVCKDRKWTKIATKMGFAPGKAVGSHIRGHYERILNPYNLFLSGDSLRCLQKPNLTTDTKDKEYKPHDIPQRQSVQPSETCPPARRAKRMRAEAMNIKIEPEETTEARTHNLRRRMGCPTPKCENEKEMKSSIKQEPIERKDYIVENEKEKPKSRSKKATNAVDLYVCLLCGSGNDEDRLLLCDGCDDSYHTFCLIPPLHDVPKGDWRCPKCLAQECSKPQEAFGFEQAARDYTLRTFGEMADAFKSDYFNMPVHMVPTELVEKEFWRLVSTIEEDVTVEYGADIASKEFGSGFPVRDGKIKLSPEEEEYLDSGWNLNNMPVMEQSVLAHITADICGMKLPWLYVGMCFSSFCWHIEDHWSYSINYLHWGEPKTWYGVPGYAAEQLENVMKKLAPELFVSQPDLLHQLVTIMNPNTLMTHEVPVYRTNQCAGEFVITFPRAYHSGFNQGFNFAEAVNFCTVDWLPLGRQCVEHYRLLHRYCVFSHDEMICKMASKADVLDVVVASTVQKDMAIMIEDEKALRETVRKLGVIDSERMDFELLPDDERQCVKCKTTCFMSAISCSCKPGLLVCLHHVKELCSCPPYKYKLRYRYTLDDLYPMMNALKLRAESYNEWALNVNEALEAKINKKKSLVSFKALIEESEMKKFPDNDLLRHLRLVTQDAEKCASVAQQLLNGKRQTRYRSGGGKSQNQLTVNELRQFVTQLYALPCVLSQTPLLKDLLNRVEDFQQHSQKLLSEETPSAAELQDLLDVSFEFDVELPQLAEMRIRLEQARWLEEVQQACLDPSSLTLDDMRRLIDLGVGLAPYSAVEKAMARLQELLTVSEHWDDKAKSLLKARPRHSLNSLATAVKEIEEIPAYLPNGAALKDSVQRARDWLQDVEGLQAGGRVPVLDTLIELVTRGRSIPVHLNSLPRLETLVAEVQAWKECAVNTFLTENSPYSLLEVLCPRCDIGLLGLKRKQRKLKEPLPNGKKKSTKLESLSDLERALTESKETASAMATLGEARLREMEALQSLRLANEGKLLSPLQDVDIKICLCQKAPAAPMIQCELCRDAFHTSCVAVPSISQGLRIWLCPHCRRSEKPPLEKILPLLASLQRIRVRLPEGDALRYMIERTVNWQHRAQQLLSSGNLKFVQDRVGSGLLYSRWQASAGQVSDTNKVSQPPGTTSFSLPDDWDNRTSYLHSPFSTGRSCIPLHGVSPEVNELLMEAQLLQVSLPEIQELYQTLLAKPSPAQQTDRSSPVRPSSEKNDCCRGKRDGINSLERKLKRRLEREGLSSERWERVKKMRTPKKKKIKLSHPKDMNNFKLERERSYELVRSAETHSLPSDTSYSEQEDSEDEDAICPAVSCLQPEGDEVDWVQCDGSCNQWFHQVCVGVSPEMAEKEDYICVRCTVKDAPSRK

SMILES	activity, negative = inhibition	outcome
Nc1ncnc2c1ncn2[C@@H]1O[C@H](COP(=O)(O)OP(=O)(O)OP(=O)(O)OP(=O)(O)OC[C@@H]2O[C@H](n3cnc4c(N)ncnc43)[C@@H](O)[C@H]2O)[C@@H](O)[C@H]1O	-4.3% (inactive)	
CC12C(=O)OC(=O)C1(C)C1CCC2O1 (configuration not stated)	3.5% (inactive)	
NCCCS(=O)(=O)O	-8.22% (inactive)	
O=P(O)(O)C(Cl)(Cl)P(=O)(O)O	-7.75% (inactive)	
CCN(CC)c1ncnc2c1ncn2[C@@H]1O[C@H](COP(=O)(O)OP(=O)(O)C(Br)(Br)P(=O)(O)O)[C@@H](O)[C@H]1O	-6.63% (inactive)	
O=C(c1ccc(Cl)cc1)N1CCN(c2ccc([N+](=O)[O-])c3ncccc23)CC1	-7.11% (inactive)	
COc1ccc(/C=C/C(=O)Nc2ccccc2C(=O)O)cc1OC	-22.9% (inactive)	
Cc1ccc(C(=O)O[C@H](C(=O)O)[C@@H](OC(=O)c2ccc(C)cc2)C(=O)O)cc1 (tested in a mixture with another compound)	-0.0653% (inactive)	
N=C(N)SCCc1ccc(CCSC(=N)N)cc1	-2.17% (inactive)	
C[N+]1(C)C2CC(OC(=O)[C@H](CO)c3ccccc3)CC1C1OC12 (some centres not stated)		inactive
Cn1cc(C2=C(c3ccc(Cl)cc3Cl)C(=O)NC2=O)c2ccccc21	-17.3% (inactive)	
COc1ccccc1N1CCN(CCCCNS(=O)(=O)c2cccc3c(N(C)C)cccc23)CC1	-24.8% (inactive)	
CN(C)CCC(c1ccc(Cl)cc1)c1ccccn1 (configuration not stated)	-2.75% (inactive)	
COc1ccccc1N1CCN(CCN(C(=O)c2ccc(I)cc2)c2ccccn2)CC1	-9.25% (inactive)	
Cc1nc2sccn2c(=O)c1CCN1CCC(=C(c2ccccc2)c2ccc(F)cc2)CC1	0.383% (inactive)	
O=C(O)c1cc(=O)c2c(Cl)cc(Cl)cc2[nH]1	-24.8% (inactive)	
COc1cc(OC)c(/C=C2/C(=O)Nc3ccccc32)c(OC)c1	-5.44% (inactive)	
Nc1nc(SCc2ccc([N+](=O)[O-])cc2)c2ncn([C@@H]3O[C@H](CO)[C@@H](O)[C@H]3O)c2n1	-6.62% (inactive)	
CC(C)NC[C@H](O)COc1cccc2[nH]ccc12	-0.901% (inactive)	

SMILES	activity, negative = inhibition	outcome
NCCNC(=O)c1ncsc1-c1cccc(F)c1	-10.8% (inactive)	
OC[C@H]1O[C@@H](n2cnc3c(Nc4ccccc4)ncnc32)[C@H](O)[C@@H]1O	-5.28% (inactive)	
CCCCC#Cc1nc(NC)c2ncn([C@@H]3O[C@H](CO)[C@@H](O)[C@H]3O)c2n1	-16.3% (inactive)	
CCCCCCCCCCCCCCCC(=O)OC(CC(=O)O)C[N+](C)(C)C (configuration not stated)	-19.9% (inactive)	
O=C(O)c1cc([N+](=O)[O-])ccc1NCCCc1ccccc1	-25.9% (inactive)	
COc1ccccc1CNCCCCCCNCCCCCCCCNCCCCCCNCc1ccccc1OC	-5.49% (inactive)	
NC(=S)c1ccc[n+]([C@@H]2O[C@@H](COP(=O)([O-])OP(=O)(O)OC[C@H]3O[C@@H](n4cnc5c(N)ncnc54)[C@H](OP(=O)(O)O)[C@@H]3O)C(O)C2O)c1 (some centres not stated)	-12.5% (inactive)	
O=C(O)CCCC[C@@H]1CCSS1	7.34% (inactive)	
COc1cc(C(O)CO)ccc1OS(=O)(=O)O (configuration not stated)	-8.86% (inactive)	
CCCCCCCCCCCCCCCCCCNC(=O)OCC(COP(=O)([O-])OCC[n+]1ccsc1)OC (configuration not stated)	-6.84% (inactive)	
C=CC(C)=C[C@@]1(C)SC(=O)C(C)=C1O	0.788% (inactive)	
NC(=O)C1=CN(C2OC(COP(=O)(O)OP(=O)(O)OC[C@H]3O[C@@H](n4cnc5c(N)ncnc54)[C@H](OP(=O)(O)O)[C@@H]3O)C(O)C2O)C=CC1 (some centres not stated)	-15.5% (inactive)	
NCCCCC(=O)O	-1.05% (inactive)	
CC(=O)SCC[N+](C)(C)C	-3.44% (inactive)	
CNc1ncnc2c1ncn2[C@@H]1O[C@H](CO)[C@@H](O)[C@H]1O	0.581% (inactive)	
CO/N=C(\C(=O)N[C@@H]1C(=O)N2C(C(=O)O)=C(COC(C)=O)CS[C@H]12)c1csc(N)n1	-6.47% (inactive)	
CCCCN1CCC(n2c(=O)[nH]c3ccccc32)CC1	-5.4% (inactive)	
COc1ccc2c(c1)CCC1C2CC[C@@]2(C)C1CC[C@@H]2NCCCCCCN1C(=O)CCC1=O (some centres not stated)	-17.1% (inactive)	
